Data published in PubChem BioAssay (NCI).
This is part of a sample that, as a whole, favours compounds with a hit. Of some 83,000 tested, about 20% had one in any assay.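 Cell lines were cultured in 96-well plates, exposed to a single compound concentration, and assessed for percent growth 48 hours later.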 The source made the active and inactive calls. Rule for the calls: active = growth percent below 10; inactive = the rest.

Key:
Test in all cases: NCI-60 one-dose screen, 48 h (100 = growth as untreated, 0 = no growth, -100 = all killed)
Conditions in all cases: 10 µM unless noted
[1] = test system: NCI-H226 lung
[2] = test system: NCI-H322M lung
[3] = test system: HOP-62 NSCLC
[4] = test system: NCI-H460 lung
[5] = test system: HOP-92 NSCLC
[6] = test system: NCI-H522 lung
[7] = test system: A549/ATCC NSCLC
[8] = test system: 786-0 renal
[9] = test system: COLO 205 colon
[10] = test system: NCI-H23 lung

Measured: growth

NS(=O)(=O)c1ccc(-n2nc(C(=O)N/N=C\c3ccc(F)cc3)cc2-c2ccc(Cl)cc2)cc1
inactive: [1] 82.7% | [2] 89.6% | [3] 74.1% | [4] 99.4% | [5] 56% | [6] 78.4% | [7] 95.1% | [8] 105% | [9] 116%

Cc1ccc2[nH]c(=O)c3c(c2c1)OC(N)=C(C#N)C31c2cc(Br)ccc2-c2ccc(Br)cc21
inactive: [10] 59.1% | [1] 58.7% | [2] 75.3% | [3] 69% | [5] 42.7% | [6] 74.2% | [7] 53.9% | [8] 46.4% | [9] 30.2%

O=C(COc1ccc(/C=C2\Oc3ccccc3C2=O)cc1)Nc1nc2c(s1)CCCC2
inactive: [1] 84.3% | [2] 115% | [3] 44.2% | [4] 99.5% | [7] 73.2% | [8] 20% | [9] 102%
active: [5] -90.1% | [6] -74.9%

COc1ccc(-c2cc(-c3ccc(Nc4nc(Nc5ccc(Cl)cc5)nc(Nc5ccc(Cl)cc5)n4)cc3)nc(N)c2C#N)cc1
inactive: [10] 30% | [2] 113% | [3] 86.8% | [6] 83.4% | [7] 37% | [8] 41.6%
active: [1] 9.85% | [5] -53.8% | [9] 5.26%

Cc1cc(C)c(-c2c(C)cc(C)cc2CBr)c(CBr)c1
inactive: [10] 85.8% | [1] 100% | [2] 102% | [3] 84.6% | [5] 106% | [6] 66.4% | [7] 68.6% | [8] 95.8% | [9] 78.6%

CNC(=O)NCC1OC(n2cnc3c(NC(=O)Nc4ccccc4)ncnc32)C(O[Si](C)(C)C(C)(C)C)C1CC(=O)N(C)OC (centres undefined)
active: [5] -34.3% | [7] 2.06% | [9] -100%
inactive: [10] 48.2% | [1] 40.6% | [2] 78.8% | [3] 60.3% | [6] 65.9% | [8] 47.4%

COc1ccc(C(=O)Nn2c(NCC(=O)N3c4ccccc4Sc4ccccc43)nnc2-c2ccc(O)cc2)cc1
inactive: [1] 101% | [2] 104% | [3] 103% | [4] 110% | [5] 87.9% | [6] 92.2% | [7] 97.5% | [8] 100% | [9] 112%

COc1ccc2c(c1)C(=O)/C(=C/c1ccc(OCC(=O)Nc3nccs3)cc1)O2
active: [5] -78.8% | [6] -61% | [8] -12.6%
inactive: [1] 94.1% | [2] 127% | [3] 106% | [4] 90.2% | [9] 54.9%

Cc1cc(/C=C\c2ccc3ccccc3[n+]2C)c(O)c2ncccc12
inactive: [3] 20.3% | [5] 19.4% | [6] 32.1% | [7] 12%
active: [1] -35.5% | [2] 8.71% | [4] 4.5% | [8] 9.72% | [9] 9.56%

CC1=CN2C(=O)C3C4=C(CCCC4)SC3N=C2CN1c1c(C)cccc1C (centres undefined)
inactive: [1] 71% | [2] 109% | [3] 82.5% | [4] 76.6% | [5] 55.2% | [6] 77.4% | [7] 82.4% | [8] 75.9% | [9] 110%

O=C(COc1ccc(/C=C2\Oc3ccccc3C2=O)cc1)c1ccc(Cl)cc1
inactive: [1] 92.4% | [2] 126% | [3] 91.1% | [4] 115% | [5] 88% | [6] 96.1% | [7] 112% | [8] 91% | [9] 108%

COc1cccc(-c2nc3sccn3c2-c2ccnc(NCCNS(=O)(=O)c3ccc(C(F)(F)F)cc3)c2)c1
inactive: [1] 34.8% | [2] 72.3% | [3] 62% | [4] 35.6% | [6] 55.7% | [7] 38.1% | [8] 51.6% | [9] 28.5%

CCN1CCN(c2cc(C)nc(NCc3cc(Nc4ccnc5cc(Cl)ccc45)ccc3F)n2)CC1
inactive: [1] 83.7% | [2] 90.2% | [3] 52.3% | [4] 61.8% | [5] 62.9% | [6] 106% | [7] 74.6% | [8] 85%
active: [9] -86.2%

O=C1Nc2ccc(F)cc2C12Nc1cc(Cl)ccc1S2 (centres undefined)
inactive: [1] 108% | [2] 84.6% | [3] 111% | [4] 89.5% | [6] 90.9% | [7] 94.9% | [8] 105% | [9] 112%
active: [5] -5.66%
